Laboratory results: publication PMC11574364

Experiments:
Assay in all cases: protein domain microarray probed with biotinylated miRNA; Domain array: 20 mM Tris-HCl pH 7.4, 200 mM KCl, 0.2 mM EDTA, 0.05% NP40, 2 ug/ul heparin, overnight 4 C. ORF array: PBS pH 7.0 with RNase inhibitor, 100 ng RNA; high values mean tight binding
Conditions in all cases: ssRNA
TIAL1 = target: T1, TIAL1 (Homo sapiens, UniProt Q01085)
T1 sequence: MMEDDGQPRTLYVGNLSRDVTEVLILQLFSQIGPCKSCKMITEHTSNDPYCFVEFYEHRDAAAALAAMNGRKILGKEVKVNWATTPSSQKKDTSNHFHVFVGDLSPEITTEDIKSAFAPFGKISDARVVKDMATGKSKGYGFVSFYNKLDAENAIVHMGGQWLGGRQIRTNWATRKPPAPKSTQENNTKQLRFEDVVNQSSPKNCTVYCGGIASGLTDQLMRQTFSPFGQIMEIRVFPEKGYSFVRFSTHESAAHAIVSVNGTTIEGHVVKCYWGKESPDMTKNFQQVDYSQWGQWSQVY

RBMY1A1 / RBMY1B = RBMY1A1 / RBMY1B (Homo sapiens, UniProt P0DJD3)
SHARP(1) = target: T2, SHARP(1) (Homo sapiens, UniProt Q96T58)
T2 sequence: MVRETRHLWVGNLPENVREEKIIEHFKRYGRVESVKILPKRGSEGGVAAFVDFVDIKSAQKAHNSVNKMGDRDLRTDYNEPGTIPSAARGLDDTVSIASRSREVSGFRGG

RBMX2 = target: T3, RBMX2 (Homo sapiens, UniProt Q9Y388)
T3 sequence: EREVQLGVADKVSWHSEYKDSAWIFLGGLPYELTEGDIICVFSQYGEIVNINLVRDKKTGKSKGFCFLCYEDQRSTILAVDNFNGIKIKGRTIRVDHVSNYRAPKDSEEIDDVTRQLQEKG

RDM1 = target: T4, RDM1 (Homo sapiens, UniProt Q8NG50)
T4 sequence: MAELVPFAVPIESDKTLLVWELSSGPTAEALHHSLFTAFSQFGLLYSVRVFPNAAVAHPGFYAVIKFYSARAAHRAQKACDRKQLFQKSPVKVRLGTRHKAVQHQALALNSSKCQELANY

SHARP(2-4) = target: T5, SHARP(2-4) (Homo sapiens, UniProt Q96T58)
T5 sequence: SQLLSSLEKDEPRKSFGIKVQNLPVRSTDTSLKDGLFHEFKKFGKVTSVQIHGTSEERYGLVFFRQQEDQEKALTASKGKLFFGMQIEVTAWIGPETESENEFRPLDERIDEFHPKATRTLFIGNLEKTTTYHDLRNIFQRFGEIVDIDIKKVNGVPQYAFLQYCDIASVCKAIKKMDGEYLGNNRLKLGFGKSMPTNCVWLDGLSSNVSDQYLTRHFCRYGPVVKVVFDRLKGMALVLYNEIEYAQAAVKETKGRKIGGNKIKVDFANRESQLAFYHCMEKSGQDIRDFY

SRSF10 = SRSF10 (Homo sapiens, UniProt O75494)
hnRNP E1(1-2) = hnRNP E1(1-2) (Homo sapiens, UniProt Q15365)
RNPS1 = target: T6, RNPS1 (Homo sapiens, UniProt Q15287)
T6 sequence: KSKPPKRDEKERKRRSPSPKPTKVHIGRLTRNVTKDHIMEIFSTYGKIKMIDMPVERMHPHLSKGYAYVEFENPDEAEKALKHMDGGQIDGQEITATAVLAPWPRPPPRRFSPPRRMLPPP

DDX9(2)/DHX9 = DDX9(2)/DHX9 (Homo sapiens, UniProt Q08211)
DDX9(2)/DHX9, sequence (Q08211 161-271): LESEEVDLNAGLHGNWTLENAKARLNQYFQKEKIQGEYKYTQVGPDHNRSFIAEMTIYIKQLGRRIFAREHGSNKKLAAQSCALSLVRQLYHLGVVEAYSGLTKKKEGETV

SRSF10, sequence (O75494 1-120): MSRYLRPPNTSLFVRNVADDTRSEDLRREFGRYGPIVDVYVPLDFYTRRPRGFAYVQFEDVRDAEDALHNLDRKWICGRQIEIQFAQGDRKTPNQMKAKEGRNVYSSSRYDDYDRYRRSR
hnRNP E1(1-2), sequence (Q15365 1-183): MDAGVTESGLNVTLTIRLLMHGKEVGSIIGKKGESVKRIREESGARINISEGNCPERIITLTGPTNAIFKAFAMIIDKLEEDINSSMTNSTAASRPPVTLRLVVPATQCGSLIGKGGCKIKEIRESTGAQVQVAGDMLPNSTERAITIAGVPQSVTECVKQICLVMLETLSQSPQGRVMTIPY
RBMY1A1 / RBMY1B, sequence (P0DJD3 1-110): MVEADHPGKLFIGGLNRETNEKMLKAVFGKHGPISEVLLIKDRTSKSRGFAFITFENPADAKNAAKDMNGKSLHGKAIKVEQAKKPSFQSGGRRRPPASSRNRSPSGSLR

Sequence	binding signal (TIAL1) [fluorescence intensity]	binding signal (RBMY1A1 / RBMY1B) [fluorescence intensity]	binding signal (SHARP(1)) [fluorescence intensity]	binding signal (RBMX2) [fluorescence intensity]	binding signal (RDM1) [fluorescence intensity]	binding signal (SHARP(2-4)) [fluorescence intensity]	binding signal (SRSF10) [fluorescence intensity]	binding signal (hnRNP E1(1-2)) [fluorescence intensity]	binding signal (RNPS1) [fluorescence intensity]	binding signal (DDX9(2)/DHX9) [fluorescence intensity]
UAGCUUAUCAGACUGAUGUUGA	684 ± 18.7	602 ± 35.9	32 ± 6.87	21.4 ± 3.97	21.8 ± 0.523	705 ± 41.5	33.4 ± 2.35	–	–	–
AGAGGUAGUAGGUUGCAUAGUU	1020 ± 13.1	2000 ± 49	423 ± 5.21	65.8 ± 17.9	230 ± 20.4	711 ± 17.9	422 ± 31.8	27.4 ± 2.06	183 ± 12.6	33 ± 2.41
UGAGGUAGUAGGUUGUAUGGUU	789 ± 12.4	1403 ± 13.2	702.32 ± 0.332	69.6 ± 0.757	232 ± 12	710 ± 31.7	375 ± 21.5	26.7 ± 0.438	294 ± 40.2	44.6 ± 4.16
UGAGGUAGUAGGUUGUAUAGUU	437 ± 10.1	754 ± 30.5	63 ± 1.09	34.7 ± 8.67	46.4 ± 1.9	138 ± 34.1	91 ± 3.12	–	45.1 ± 1.35	–
UGAGGUAGUAGGUUGUGUGGUU	740 ± 11.2	1360 ± 32	1119.4 ± 0.849	111 ± 6.68	427 ± 12.9	1000 ± 18.8	467 ± 36.1	34.9 ± 2.48	565 ± 18.8	53.91 ± 0.134
CAGUGCAAUGAUGAAAGGGCAU	523 ± 28	1153 ± 5.4	1723 ± 15.7	29.6 ± 4.16	185 ± 14.8	630 ± 20.1	865.4 ± 6.43	26.8 ± 0.919	160 ± 25.6	26 ± 1.37
